Of roughly 7,900 targets only a part is listed; those with a hit were picked by preference. About 0.6% of all pairs of compound and target were hits. Values without a mark were called inactive.

UniProt O95372, sequence (O95372 whole entry, looked up): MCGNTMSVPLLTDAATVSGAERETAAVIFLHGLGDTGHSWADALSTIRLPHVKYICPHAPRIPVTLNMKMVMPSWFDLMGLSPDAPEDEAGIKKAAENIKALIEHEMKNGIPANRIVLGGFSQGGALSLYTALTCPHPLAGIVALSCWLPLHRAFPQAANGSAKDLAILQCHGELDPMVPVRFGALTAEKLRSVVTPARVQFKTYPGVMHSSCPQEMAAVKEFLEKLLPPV
UniProt Q14681, sequence (Q14681 whole entry, looked up): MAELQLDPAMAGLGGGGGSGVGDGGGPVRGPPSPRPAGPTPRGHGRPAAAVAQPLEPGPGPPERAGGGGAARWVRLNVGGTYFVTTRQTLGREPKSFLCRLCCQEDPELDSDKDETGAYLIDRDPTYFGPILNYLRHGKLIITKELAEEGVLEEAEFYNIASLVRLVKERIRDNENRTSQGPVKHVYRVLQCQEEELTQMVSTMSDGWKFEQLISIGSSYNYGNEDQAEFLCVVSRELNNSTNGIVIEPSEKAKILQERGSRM
UniProt Q13257, sequence (Q13257 whole entry, looked up): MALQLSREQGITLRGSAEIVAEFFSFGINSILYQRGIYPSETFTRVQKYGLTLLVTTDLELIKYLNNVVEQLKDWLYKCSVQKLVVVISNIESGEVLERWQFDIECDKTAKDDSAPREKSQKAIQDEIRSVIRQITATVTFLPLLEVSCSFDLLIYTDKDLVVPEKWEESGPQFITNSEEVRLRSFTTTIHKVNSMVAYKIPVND
UniProt Q9UI26, sequence (Q9UI26 whole entry, looked up): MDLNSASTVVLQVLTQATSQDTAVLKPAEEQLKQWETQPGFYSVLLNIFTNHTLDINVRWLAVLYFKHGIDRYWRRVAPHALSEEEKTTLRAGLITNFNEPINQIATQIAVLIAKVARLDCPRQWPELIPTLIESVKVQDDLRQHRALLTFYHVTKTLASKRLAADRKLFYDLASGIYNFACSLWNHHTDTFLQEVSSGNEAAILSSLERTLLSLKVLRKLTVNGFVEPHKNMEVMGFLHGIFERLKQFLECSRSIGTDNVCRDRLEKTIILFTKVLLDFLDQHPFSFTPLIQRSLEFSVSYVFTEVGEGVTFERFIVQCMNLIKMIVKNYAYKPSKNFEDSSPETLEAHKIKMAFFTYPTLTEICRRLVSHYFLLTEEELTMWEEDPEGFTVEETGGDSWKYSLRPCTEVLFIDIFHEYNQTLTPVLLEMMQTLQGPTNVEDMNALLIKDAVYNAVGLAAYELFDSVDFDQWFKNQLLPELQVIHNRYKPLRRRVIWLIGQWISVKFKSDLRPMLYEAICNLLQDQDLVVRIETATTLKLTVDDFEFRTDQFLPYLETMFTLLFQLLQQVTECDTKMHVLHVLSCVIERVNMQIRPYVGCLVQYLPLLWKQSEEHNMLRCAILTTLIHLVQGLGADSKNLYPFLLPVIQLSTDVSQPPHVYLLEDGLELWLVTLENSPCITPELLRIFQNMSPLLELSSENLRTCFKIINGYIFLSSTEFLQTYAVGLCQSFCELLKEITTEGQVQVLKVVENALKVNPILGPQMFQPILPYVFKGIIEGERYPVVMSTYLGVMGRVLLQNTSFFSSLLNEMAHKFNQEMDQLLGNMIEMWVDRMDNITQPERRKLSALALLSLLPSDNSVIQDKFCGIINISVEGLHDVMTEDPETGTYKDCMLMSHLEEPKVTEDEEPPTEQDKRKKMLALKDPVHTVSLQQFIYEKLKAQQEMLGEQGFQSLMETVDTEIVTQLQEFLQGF
UniProt P36507, sequence (P36507 whole entry, looked up): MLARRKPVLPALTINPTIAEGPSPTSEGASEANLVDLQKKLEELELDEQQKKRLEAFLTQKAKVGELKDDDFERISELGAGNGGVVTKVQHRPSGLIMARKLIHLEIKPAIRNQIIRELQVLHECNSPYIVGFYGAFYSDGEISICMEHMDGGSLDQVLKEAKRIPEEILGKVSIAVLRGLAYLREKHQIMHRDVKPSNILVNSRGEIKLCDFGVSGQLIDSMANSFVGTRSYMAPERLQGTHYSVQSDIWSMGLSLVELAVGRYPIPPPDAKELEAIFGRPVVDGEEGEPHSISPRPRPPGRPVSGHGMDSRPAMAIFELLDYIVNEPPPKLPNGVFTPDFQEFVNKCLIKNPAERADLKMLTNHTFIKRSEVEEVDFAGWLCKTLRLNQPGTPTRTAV
UniProt Q8IVT5, sequence (Q8IVT5 whole entry, looked up): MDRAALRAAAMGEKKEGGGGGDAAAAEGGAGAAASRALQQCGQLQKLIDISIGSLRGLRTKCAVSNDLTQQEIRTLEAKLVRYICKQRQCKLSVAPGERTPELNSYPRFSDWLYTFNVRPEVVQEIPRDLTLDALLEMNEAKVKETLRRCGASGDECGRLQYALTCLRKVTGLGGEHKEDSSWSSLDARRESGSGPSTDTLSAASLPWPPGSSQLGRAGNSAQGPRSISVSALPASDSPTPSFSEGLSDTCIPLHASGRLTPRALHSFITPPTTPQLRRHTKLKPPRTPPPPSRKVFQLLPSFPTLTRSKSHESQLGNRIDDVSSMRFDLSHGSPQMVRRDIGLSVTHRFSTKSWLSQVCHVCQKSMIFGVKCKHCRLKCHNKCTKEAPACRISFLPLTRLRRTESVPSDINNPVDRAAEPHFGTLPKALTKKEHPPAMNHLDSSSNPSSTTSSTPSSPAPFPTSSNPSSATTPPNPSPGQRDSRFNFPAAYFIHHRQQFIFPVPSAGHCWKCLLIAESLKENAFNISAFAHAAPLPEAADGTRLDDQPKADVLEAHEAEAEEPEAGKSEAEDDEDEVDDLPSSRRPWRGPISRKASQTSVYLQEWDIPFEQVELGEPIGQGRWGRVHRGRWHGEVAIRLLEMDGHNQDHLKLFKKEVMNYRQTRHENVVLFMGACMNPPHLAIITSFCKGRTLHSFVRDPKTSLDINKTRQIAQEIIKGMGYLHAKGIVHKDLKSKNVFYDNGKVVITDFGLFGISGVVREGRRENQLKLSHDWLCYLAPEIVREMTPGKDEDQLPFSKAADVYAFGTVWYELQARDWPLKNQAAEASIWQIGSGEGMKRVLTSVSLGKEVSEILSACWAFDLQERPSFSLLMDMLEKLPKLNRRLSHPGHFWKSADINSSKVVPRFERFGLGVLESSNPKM
UniProt Q86UP2, sequence (Q86UP2 whole entry, looked up): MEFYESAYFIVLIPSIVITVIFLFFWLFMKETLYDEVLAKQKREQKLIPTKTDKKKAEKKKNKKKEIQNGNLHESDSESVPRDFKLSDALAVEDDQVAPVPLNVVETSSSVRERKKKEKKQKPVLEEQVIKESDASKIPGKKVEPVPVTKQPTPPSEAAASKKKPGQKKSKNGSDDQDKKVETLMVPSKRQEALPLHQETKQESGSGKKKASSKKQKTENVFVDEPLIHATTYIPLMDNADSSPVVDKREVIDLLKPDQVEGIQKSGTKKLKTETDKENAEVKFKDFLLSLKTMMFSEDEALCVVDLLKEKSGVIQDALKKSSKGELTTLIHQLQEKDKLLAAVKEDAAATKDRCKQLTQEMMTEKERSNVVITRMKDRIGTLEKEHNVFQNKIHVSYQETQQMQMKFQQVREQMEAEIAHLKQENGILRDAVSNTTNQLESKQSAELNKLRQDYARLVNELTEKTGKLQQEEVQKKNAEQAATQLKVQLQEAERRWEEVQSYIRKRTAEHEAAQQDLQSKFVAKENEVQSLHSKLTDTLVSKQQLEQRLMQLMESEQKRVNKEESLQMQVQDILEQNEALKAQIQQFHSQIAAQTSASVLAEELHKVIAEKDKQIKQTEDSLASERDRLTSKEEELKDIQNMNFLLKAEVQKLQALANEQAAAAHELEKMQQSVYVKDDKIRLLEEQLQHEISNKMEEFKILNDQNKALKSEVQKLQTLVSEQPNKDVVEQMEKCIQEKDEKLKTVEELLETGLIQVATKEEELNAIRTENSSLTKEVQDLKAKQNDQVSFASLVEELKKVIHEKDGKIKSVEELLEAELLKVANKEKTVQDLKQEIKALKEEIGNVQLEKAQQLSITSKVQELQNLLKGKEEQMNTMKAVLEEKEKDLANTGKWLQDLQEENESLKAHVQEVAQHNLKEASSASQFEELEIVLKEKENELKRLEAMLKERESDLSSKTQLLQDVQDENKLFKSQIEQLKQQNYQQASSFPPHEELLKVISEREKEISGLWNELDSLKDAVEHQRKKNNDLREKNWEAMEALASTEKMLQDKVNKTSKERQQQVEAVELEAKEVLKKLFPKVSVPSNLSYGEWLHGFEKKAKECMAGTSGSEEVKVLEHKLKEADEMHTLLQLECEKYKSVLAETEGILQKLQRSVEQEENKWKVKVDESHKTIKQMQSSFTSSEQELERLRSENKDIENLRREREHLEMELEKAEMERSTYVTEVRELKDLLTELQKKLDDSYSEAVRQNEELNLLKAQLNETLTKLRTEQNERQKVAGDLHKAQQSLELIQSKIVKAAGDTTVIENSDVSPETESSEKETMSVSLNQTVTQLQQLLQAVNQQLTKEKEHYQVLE
UniProt Q9NQ29, sequence (Q9NQ29 whole entry, looked up): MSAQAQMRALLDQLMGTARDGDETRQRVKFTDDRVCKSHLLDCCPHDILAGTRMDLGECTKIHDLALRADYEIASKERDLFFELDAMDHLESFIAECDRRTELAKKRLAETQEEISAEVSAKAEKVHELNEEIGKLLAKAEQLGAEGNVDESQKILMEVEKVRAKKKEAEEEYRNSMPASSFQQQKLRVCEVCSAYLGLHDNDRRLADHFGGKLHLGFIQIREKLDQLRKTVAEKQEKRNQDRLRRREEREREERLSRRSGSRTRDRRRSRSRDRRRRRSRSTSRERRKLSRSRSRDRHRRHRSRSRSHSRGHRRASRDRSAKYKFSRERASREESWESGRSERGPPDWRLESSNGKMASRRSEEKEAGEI
UniProt P14174, sequence (P14174 whole entry, looked up): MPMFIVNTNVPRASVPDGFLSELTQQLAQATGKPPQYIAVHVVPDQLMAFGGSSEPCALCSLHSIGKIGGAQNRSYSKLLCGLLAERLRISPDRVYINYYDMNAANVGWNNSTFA

Compound in one assay: Cc1ccc(-n2nc(C(C)(C)C)cc2NC(=O)Nc2ccc(OCCN3CCOCC3)c3ccccc23)cc1 [doramapimod]
In words: log2 fold change, soluble protein after heating vs DMSO (PISA); higher = thermal stabilisation; K562 cells, 10 uM, 30 min; active = over 0.2 and 3.5 SD of the protein, either way, in both replicates (recomputed). The method, boiled down: (§1)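 Aliquots of K562 cells (2×10^6 cells/mL) treated with 10 μM compound for 30 min were heated for 3 min over 48°C-58°C. After pooling and extraction in PBS with 0.5% NP-40 at 4°C, soluble protein from a 21,000xg, 90 min spin was quantified by TMTpro 16plex LC-MS/MS with channel sums equalised. Thermal stability is expressed against control samples, from duplicates, as a log2 fold change.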
For LARP1 (UniProt Q6PKG0), the log2 fold change was 0.06.
As to MEPCE (UniProt Q7L2J0), the log2 fold change was -0.22.
Same read-out and setting: next, MAD2L1 (UniProt Q13257): 0.034; KCTD2 (UniProt Q14681): 0.089; LYPLA2 (UniProt O95372): 0.016.
On to INPP5B (UniProt P32019), for which the log2 fold change is 0.095.
The same measure, in the same setting: next, IPO11 isoform 2 (UniProt Q9UI26): -0.028; MARCKS (UniProt P29966): 0.
The same measure, in the same setting: next, KIF2C (UniProt Q99661): 0.007; LPCAT3 (UniProt Q6P1A2): -0.042.
For the target KTN1 (UniProt Q86UP2), the log2 fold change was 0.094.
Turning to MIF (UniProt P14174), the log2 fold change is -0.019.
The same measure, in the same setting: the same measure for LUC7L3 (UniProt O95232): 0.
For the target LUC7L (UniProt Q9NQ29), the log2 fold change was 0.029.
As for KPNA1 (UniProt P52294), the log2 fold change is 0.062.
Still for that read-out and setting: the same measure for KSR1 (UniProt Q8IVT5): 0.052.
Turning to MAP2K2 (UniProt P36507), the log2 fold change is -0.038.

Compound in another assay: Cc1ccc(C(=O)N(CCCN)[C@@H](c2nc3cc(Cl)ccc3c(=O)n2Cc2ccccc2)C(C)C)cc1 [ispinesib]
Described as above. The method, boiled down:
as §1
As for MIEF1 (UniProt Q9NQG6), the log2 fold change was -0.489 (active).
On the same count and under the same terms, next, LDAH isoform 2 (UniProt Q9H6V9): -0.438 (active); MAPKAPK2 (UniProt P49137): -0.003.
For the target LIAS (UniProt O43766), the log2 fold change is -0.24.
The same measure, in the same setting: next, MFSD5 isoform 2 (UniProt Q6N075): 0.051.
With LARP4B (UniProt Q92615), the log2 fold change was -0.132.
For the target LAMP2 (UniProt P13473), the log2 fold change was -0.001.
Turning to MAGEC2 (UniProt Q9UBF1), the log2 fold change was -0.012.
On to IGFBP4 (UniProt P22692), for which the log2 fold change is -0.233.
For ILF3 isoform 7 (UniProt Q12906), the log2 fold change was 0.034.
With LTV1 (UniProt Q96GA3), the log2 fold change was -0.271.
Regarding MICU2 (UniProt Q8IYU8), the log2 fold change was -0.213.
Turning to MCUR1 (UniProt Q96AQ8), the log2 fold change was 0.255.
Consider KDM1A isoform 2 (UniProt O60341), for which the log2 fold change is -0.057.
Turning to LEMD2 (UniProt Q8NC56), the log2 fold change is -0.438 (active).
Same read-out and setting: next, LRRFIP1 (UniProt Q32MZ4): -0.019; LPIN1 isoform 7 (UniProt Q14693): -0.037.
Regarding MFN1 (UniProt Q8IWA4), the log2 fold change was -0.207.
On to KIF1B isoform 4 (UniProt O60333), for which the log2 fold change is -0.149.
In the case of MFGE8 (UniProt Q08431), the log2 fold change was -0.122.
On to MCCC2 (UniProt Q9HCC0), for which the log2 fold change is 0.047.
For MICU1 isoform 3 (UniProt Q9BPX6), the log2 fold change is -0.458 (active).
With LARP1 (UniProt Q6PKG0), the log2 fold change is -0.166.
For the target MEPCE (UniProt Q7L2J0), the log2 fold change was -0.065.
MAD2L1 (UniProt Q13257): the log2 fold change is -0.023.
As for KCTD2 (UniProt Q14681), the log2 fold change was 0.026.
On the same count and under the same terms, next, LYPLA2 (UniProt O95372): 0.172.
As for INPP5B (UniProt P32019), the log2 fold change was -0.005.
As for IPO11 isoform 2 (UniProt Q9UI26), the log2 fold change is 0.051.
Consider MARCKS (UniProt P29966), for which the log2 fold change was -0.031.
Same read-out and setting: next, KIF2C (UniProt Q99661): -0.028.
Still for that read-out and setting: next, LPCAT3 (UniProt Q6P1A2): -0.696 (active); KTN1 (UniProt Q86UP2): -0.207; MIF (UniProt P14174): 0.055.
For LUC7L3 (UniProt O95232), the log2 fold change is 0.099.
For the target LUC7L (UniProt Q9NQ29), the log2 fold change was -0.007.
For KPNA1 (UniProt P52294), the log2 fold change is -0.012.
Take KSR1 (UniProt Q8IVT5): the log2 fold change is -0.113.
Same read-out and setting: next, MAP2K2 (UniProt P36507): -0.058.

Compound in another assay: Cc1ccc(NC(=O)c2ccc(CN3CC[C@H](N(C)C)C3)c(C(F)(F)F)c2)cc1Nc1nccc(-c2cncnc2)n1 [bafetinib]
The assay is described as above. The procedure, abridged: as §1
With MIEF1 (UniProt Q9NQG6), the log2 fold change was -0.133.
Consider LDAH isoform 2 (UniProt Q9H6V9), for which the log2 fold change is -0.188.
Take MAPKAPK2 (UniProt P49137): the log2 fold change was 0.125.
As for LIAS (UniProt O43766), the log2 fold change is -0.034.
With MFSD5 isoform 2 (UniProt Q6N075), the log2 fold change was -0.126.
Turning to LARP4B (UniProt Q92615), the log2 fold change is 0.022.
The same measure, in the same setting: the same measure for LAMP2 (UniProt P13473): -0.124.
As to MAGEC2 (UniProt Q9UBF1), the log2 fold change is -0.024.
As for IGFBP4 (UniProt P22692), the log2 fold change was -0.126.
On to ILF3 isoform 7 (UniProt Q12906), for which the log2 fold change is 0.082.
In the case of LTV1 (UniProt Q96GA3), the log2 fold change is 0.137.
Turning to MICU2 (UniProt Q8IYU8), the log2 fold change was -0.142.
In the case of MCUR1 (UniProt Q96AQ8), the log2 fold change is 0.
In the case of KDM1A isoform 2 (UniProt O60341), the log2 fold change is 0.007.
Turning to LEMD2 (UniProt Q8NC56), the log2 fold change was -0.036.
Turning to LRRFIP1 (UniProt Q32MZ4), the log2 fold change was -0.034.
On the same count and under the same terms, next, LPIN1 isoform 7 (UniProt Q14693): -0.076; MFN1 (UniProt Q8IWA4): -0.114.
Regarding KIF1B isoform 4 (UniProt O60333), the log2 fold change was -0.056.
Take MFGE8 (UniProt Q08431): the log2 fold change is 0.024.
MCCC2 (UniProt Q9HCC0): the log2 fold change was -0.047.
On to MICU1 isoform 3 (UniProt Q9BPX6), for which the log2 fold change is -0.098.
Same read-out and setting: next, LARP1 (UniProt Q6PKG0): 0.049.
MEPCE (UniProt Q7L2J0): the log2 fold change is -0.12.
MAD2L1 (UniProt Q13257): the log2 fold change is -0.054.
As for KCTD2 (UniProt Q14681), the log2 fold change is -0.23.
On to LYPLA2 (UniProt O95372), for which the log2 fold change was 0.139.
For the target INPP5B (UniProt P32019), the log2 fold change was 0.103.
As to IPO11 isoform 2 (UniProt Q9UI26), the log2 fold change was -0.056.
For the target MARCKS (UniProt P29966), the log2 fold change was -0.102.
On the same count and under the same terms, the same measure for KIF2C (UniProt Q99661): 0.1.
LPCAT3 (UniProt Q6P1A2): the log2 fold change was 0.108.
On to KTN1 (UniProt Q86UP2), for which the log2 fold change is 0.042.
For MIF (UniProt P14174), the log2 fold change is 0.012.
In the case of LUC7L3 (UniProt O95232), the log2 fold change was 0.001.
As to LUC7L (UniProt Q9NQ29), the log2 fold change is 0.057.
As for KPNA1 (UniProt P52294), the log2 fold change is 0.
Regarding KSR1 (UniProt Q8IVT5), the log2 fold change is 0.035.
Still for that read-out and setting: next, MAP2K2 (UniProt P36507): -0.081.
